Results taken from PubChem BioAssay (Tox21).
Records with an inconclusive call do not appear. Activity calls are given as the source filed them. Calls follow the shape of the full dose curve. Residues, ends and D or L forms follow the SMILES beside them.

Experiments:
[1] = target: Acetylcholinesterase (Homo sapiens) (UniProt P22303); test: Acetylcholinesterase (AChE) small molecule antagonists: colormetric cell-based qHTS assay (AID 1347395); also: nearly all actives have a fitted effect of over 30% in size
Procedure, shortened: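 SH-SY5Y cells, plated overnight at 37 C, were exposed to compounds for 30 min at 37 C and 5% CO2. Acetylthiocholine plus DTNB was then added, and thiocholine from endogenous AChE was quantified colorimetrically after 90 min at 37 C.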

[2] = target: Acetylcholinesterase (Homo sapiens) (UniProt P22303); test: Acetylcholinesterase (AChE) small molecule antagonists: enzyme-based qHTS assay (AID 1347397); conditions: Potency: AChE enzyme activity inhibition; outcome: AChE enzyme activity inhibition; also: nearly all actives have a fitted effect of over 55% in size
Procedure, shortened: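 Recombinant human AChE, dispensed at 50 mU/mL, was preincubated with Tox21 10K compounds or DMSO vehicle for 30 min at room temperature. DTNB plus acetylthiocholine was then added, and thiocholine was measured colorimetrically after a further 10 min.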

[3] = target: Acetylcholinesterase (Homo sapiens) (UniProt P22303); test: Acetylcholinesterase (AChE) small molecule antagonists: fluorescence cell-based qHTS assay (AID 1347398); conditions: Potency: AChE activity; outcome: AChE activity; also: nearly all actives have a fitted effect of over 50% in size
Procedure, shortened: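 Human SH-SY5Y cells were plated overnight at 37 C, exposed to compound for 30 min at 37 C, 5% CO2, then given acetylthiocholine plus Thiolite Green for 40 min at room temperature; thiocholine fluorescence (Ex/Em 490/520 nm) reports endogenous AChE activity.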

[4] = target: Acetylcholinesterase (Homo sapiens) (UniProt P22303); test: Acetylcholinesterase (AChE) small molecule antagonists: enzyme-based qHTS assay with human liver microsomes (AID 1347399); conditions: Potency: qHTS inhibition; outcome: qHTS inhibition; also: nearly all actives have a fitted effect of over 60% in size
Procedure, shortened: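 Recombinant human AChE (50 mU/mL in the enzyme mix) and human liver microsomes (0.25 mg/mL final) were preincubated with compound and NADPH (0.25 mg/mL final) for 30 min at 37 C. Acetylthiocholine/DTNB was then added; thiocholine was read colorimetrically after 10 min at room temperature.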
% is scaled to controls: 0 for no effect and ±100 for the full control effect.

Acetylcholinesterase (Homo sapiens), sequence (P22303 whole entry, looked up): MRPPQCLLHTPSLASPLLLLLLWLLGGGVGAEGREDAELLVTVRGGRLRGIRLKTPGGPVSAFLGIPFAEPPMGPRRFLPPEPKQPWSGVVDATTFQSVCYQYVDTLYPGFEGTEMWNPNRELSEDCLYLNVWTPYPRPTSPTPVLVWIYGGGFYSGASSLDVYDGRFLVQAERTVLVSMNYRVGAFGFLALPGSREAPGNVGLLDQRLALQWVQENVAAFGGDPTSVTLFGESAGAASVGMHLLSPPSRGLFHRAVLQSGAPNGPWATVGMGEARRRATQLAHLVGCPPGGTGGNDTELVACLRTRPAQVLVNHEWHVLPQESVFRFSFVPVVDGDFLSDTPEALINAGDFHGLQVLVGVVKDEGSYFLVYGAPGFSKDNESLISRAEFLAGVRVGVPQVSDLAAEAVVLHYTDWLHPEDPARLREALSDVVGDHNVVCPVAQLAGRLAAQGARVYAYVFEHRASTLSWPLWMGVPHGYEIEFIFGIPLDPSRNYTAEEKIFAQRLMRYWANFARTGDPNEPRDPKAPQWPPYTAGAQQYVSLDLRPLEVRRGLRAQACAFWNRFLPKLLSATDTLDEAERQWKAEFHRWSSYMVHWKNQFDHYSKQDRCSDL

COc1ccccc1NC(=O)CC(C)=O
inactive: Potency [1] | Potency [2] | Potency [3] | Potency [4]

Cc1c[nH]c(=O)[nH]c1=O
inactive: Potency [1] | Potency [2] | Potency [3] | Potency [4]

COC(=O)c1nc(Cl)c(Cl)nc1N
inactive: Potency [1] | Potency [2] | Potency [3] | Potency [4]

CC(C)(N=C=O)c1cccc(C(C)(C)N=C=O)c1
inactive: Potency [1] | Potency [2] | Potency [3] | Potency [4]

COc1ccc(NC(C)=O)cc1
inactive: Potency [1] | Potency [2] | Potency [3] | Potency [4]

CC(C)=CC(=O)C=C(C)C
inactive: Potency [1] | Potency [2] | Potency [3] | Potency [4]

Cc1nc2ccccc2s1
inactive: Potency [1] | Potency [2] | Potency [3] | Potency [4]

CCN(CC)CCSC(=O)C(c1ccccc1)c1ccccc1
inactive: Potency [1] | Potency [2] | Potency [3] | Potency [4]

O=C1NC(c2ccccc2)(c2ccccc2)C(=O)N1COP(=O)(O)O
inactive: Potency [1] | Potency [2] | Potency [3] | Potency [4]

C=COCC1CCC(CO)CC1 (stereo not given)
inactive: Potency [1] | Potency [2] | Potency [3] | Potency [4]

O=Cc1ccc([N+](=O)[O-])cc1
inactive: Potency [1] | Potency [2] | Potency [3] | Potency [4]

NCCN1CCNC1=O
inactive: Potency [1] | Potency [2] | Potency [3] | Potency [4]

CCc1oc2ccccc2c1C(=O)c1cc(Br)c(O)c(Br)c1
inactive: Potency [1] | Potency [2] | Potency [3] | Potency [4]

CC1(C)CC(OC(=O)CCCCCCCCC(=O)OC2CC(C)(C)NC(C)(C)C2)CC(C)(C)N1
inactive: activity, negative = inhibition [1] -3.47% [at 23.6 µM] | activity change, negative = inhibition [2] 1.77% [at 23.6 µM] | activity change, negative = inhibition [3] -14.4% [at 23.8 µM] | activity change, negative = inhibition [4] 0.16% [at 23.6 µM]

C[C@]1(Cn2ccnn2)[C@H](C(=O)O)N2C(=O)C[C@H]2S1(=O)=O
inactive: Potency [1] | Potency [2] | Potency [3] | Potency [4]

CC(=O)Oc1ccc(C(=C2CCCCC2)c2ccc(OC(C)=O)cc2)cc1
inactive: Potency [1] | Potency [2] | Potency [3] | Potency [4]

Cc1cc(C)n(CO)n1
inactive: Potency [1] | Potency [2] | Potency [3] | Potency [4]

CC(C)c1ccc(C=O)cc1
inactive: Potency [1] | Potency [2] | Potency [3] | Potency [4]

NS(=O)(=O)c1ccccc1OC(F)(F)F
inactive: Potency [1] | Potency [2] | Potency [3] | Potency [4]

CCOC(=O)CC(O)(CC(=O)OCC)C(=O)OCC
inactive: Potency [1] | Potency [2] | Potency [3] | Potency [4]

Cc1ccc(C(C)C)c(O)c1
inactive: Potency [1] | Potency [2] | Potency [3] | Potency [4]

CC(C)(O)C(=O)c1ccc(OCCO)cc1
inactive: Potency [1] | Potency [2] | Potency [3] | Potency [4]

NCc1ccccc1Sc1ccccc1CO
inactive: Potency [1] | Potency [2] | Potency [3] | Potency [4]

CCCCCCC(O)CCCCCCCCCCC(=O)O (stereo not given)
inactive: Potency [1] | Potency [2] | Potency [3] | Potency [4]

CC(C)c1ccc2c(C(C)C)cc(C(C)C)c(S(=O)(=O)O)c2c1
inactive: Potency [1] | Potency [2] | Potency [3] | Potency [4]

O=C(O)c1c(Cl)ccc(Cl)c1Cl
inactive: Potency [1] | Potency [2] | Potency [3] | Potency [4]

CC(C)(CO)[C@@H](O)C(=O)NCCCO
inactive: Potency [1] | Potency [2] | Potency [3] | Potency [4]

Cc1ccc(Cl)cc1
inactive: Potency [1] | Potency [2] | Potency [3] | Potency [4]

COC(=O)[C@H](Cc1ccccc1)NC(=O)[C@@H](N)CC(=O)O (H-Asp-Phe-OMe)
inactive: Potency [1] | Potency [2] | Potency [3] | Potency [4]

O=C(O)c1ccc(Cl)cc1Cl
inactive: Potency [1] | Potency [2] | Potency [3] | Potency [4]

Fc1ccccc1-c1ccccc1
inactive: Potency [1] | Potency [2] | Potency [3] | Potency [4]

C1CCC(SSC2CCCCC2)CC1
inactive: Potency [1] | Potency [2] | Potency [3] | Potency [4]

C[N+]1(CC2COC(c3ccccc3)(C3CCCCC3)O2)CCCCC1 (stereo not given)
inactive: Potency [1] | Potency [2] | Potency [3] | Potency [4]

Cc1cccc(C)c1NC(=O)CN1CCCC1
inactive: Potency [1] | Potency [2] | Potency [3] | Potency [4]

CC(=O)NNC(C)=O
inactive: Potency [1] | Potency [2] | Potency [3] | Potency [4]

O=C(c1ccccc1)c1ccc(O)cc1
inactive: Potency [1] | Potency [2] | Potency [3] | Potency [4]

C=C(C)C(=O)OCCOCCOCCOC(=O)C(=C)C
inactive: Potency [1] | Potency [2] | Potency [3] | Potency [4]

COc1ccc(N)c(C)c1
inactive: Potency [1] | Potency [2] | Potency [3] | Potency [4]

Cc1cccc2ccccc12
inactive: Potency [1] | Potency [2] | Potency [3] | Potency [4]

CCc1occc(=O)c1O
inactive: Potency [1] | Potency [2] | Potency [3] | Potency [4]

O=CCc1ccccc1
inactive: Potency [1] | Potency [2] | Potency [3] | Potency [4]

Cc1ncc[nH]1
inactive: Potency [1] | Potency [2] | Potency [3] | Potency [4]

Cc1cc(=O)[nH]c(=O)[nH]1
inactive: Potency [1] | Potency [2] | Potency [3] | Potency [4]

CC[C@]12CCCN3CCc4c(n(c5ccccc45)[C@@](O)(C(=O)OC)C1)[C@@H]32
inactive: Potency [1] | Potency [2] | Potency [3] | Potency [4]

COc1ccc(C)cc1[N+](=O)[O-]
inactive: Potency [1] | Potency [2] | Potency [3] | Potency [4]

O=C(c1ccccc1)C(O)c1ccccc1 (stereo not given)
inactive: Potency [1] | Potency [2] | Potency [3] | Potency [4]

C/C=C/c1ccc(OC)c(OC)c1
inactive: Potency [1] | Potency [2] | Potency [3] | Potency [4]

CCCCC1CCC(=O)O1 (stereo not given)
inactive: Potency [1] | Potency [2] | Potency [3] | Potency [4]

ClC1=C(Cl)C1(Cl)Cl
inactive: Potency [1] | Potency [2] | Potency [3] | Potency [4]

CCN(CCO)CCCC(C)Nc1ccnc2cc(Cl)ccc12 (stereo not given)
inactive: activity, negative = inhibition [1] -5.02% [at 10.5 µM] | activity change, negative = inhibition [2] -2.76% [at 10.5 µM] | activity change, negative = inhibition [3] -7.12% [at 10.5 µM] | activity change, negative = inhibition [4] -0.168% [at 10.5 µM]

CC(CC(C)(C)C)CC(C)(C)CC(C)(C)C (stereo not given)
inactive: Potency [1] | Potency [2] | Potency [3] | Potency [4]

CC(C)=CC(C)(C)C
inactive: Potency [1] | Potency [2] | Potency [3] | Potency [4]

COC(CC(C)CCCC(C)(C)O)OC (stereo not given)
inactive: Potency [1] | Potency [2] | Potency [3] | Potency [4]

Nc1cc(Cl)cc(S(=O)(=O)O)c1O
inactive: Potency [1] | Potency [2] | Potency [3] | Potency [4]

CCCCOC(O)CC (stereo not given)
inactive: Potency [1] | Potency [2] | Potency [3] | Potency [4]

Oc1ccccc1F
inactive: Potency [1] | Potency [2] | Potency [3] | Potency [4]

CC(=O)OCC(C)C
inactive: Potency [1] | Potency [2] | Potency [3] | Potency [4]

CCN(C=O)CC
inactive: Potency [1] | Potency [2] | Potency [3] | Potency [4]

Cc1cc(NS(=O)(=O)c2ccc(N)cc2)nc(C)n1
inactive: Potency [1] | Potency [2] | Potency [3] | Potency [4]

Clc1ccc2c(c1)Nc1ccccc1S2
inactive: Potency [1] | Potency [2] | Potency [3] | Potency [4]
